# The campaign covered roughly 69,000 compounds. About 8,600 (12%) showed an effect of 50% or more. Only a selection was taken, and strong results are over-represented in it overall.
# Tested on: Plasmodium berghei
# Assay: Screen against P. berghei liver stage (PbLuc), transformed with Luciferase, at 10uM
# Format: functional, HepG2
# Conditions: tested at 10 uM
row,SMILES,INHIBITION
1,COc1ccc(C2Nc3cc(Cl)ccc3C3=NCCN32)cc1OC (centres undefined),72.8%
2,CS(=O)(=O)c1cncnc1C1CCCNC1 (centres undefined),20.4%
3,Clc1cc(NCc2ncc[nH]2)nc2[nH]ccc12,-19.8%
4,CC(C)Cc1nc(CN(C)CCOc2ccc(F)cc2)no1,59.4%
5,CC1CCC2(CC1)Nc1ccccc1CO2 (centres undefined),29.7%
6,CC(C)(C)C(=O)N1CCN(CCOc2cccc(C#N)c2)CC1,-18%
7,Fc1cccc(C2CCCN2Cc2nnnn2C2CC2)c1 (centres undefined),31.1%
8,CCCn1nc(C)c(C(=O)N(C)[C@@H]2CC[C@@H](OC)[C@@H]2O)c1C,40.65%
9,CCSCCC(=O)N1CCc2[nH]nc(COc3ccccc3)c2C1,10.9%
10,Cc1ccc(C(=O)N2CCc3c(CNc4ncccn4)cncc3C2)o1,-66.6%
11,c1ccc(N2CCCC3(CCN(Cc4ccsc4)C3)C2)nc1 (centres undefined),37.1%
12,O=C(c1cccnc1)N1CCOC(Cc2ccccc2Cl)C1 (centres undefined),0.55%
13,c1ccc(OC[C@@H]2CCC[C@@]23CNCCO3)nc1,31.3%
14,COc1ccc(-c2csc(N)c2C#N)cc1,40.9%
15,Cc1cc(NC(C)Cc2cccnc2)n2nccc2n1 (centres undefined),23%
16,CCCN1CCN(C(=O)Nc2ccccc2Cl)[C@H]2CS(=O)(=O)C[C@H]21,-32.9%
17,O=C(NCCCN1CCOCC1)c1cc(-c2ccco2)[nH]n1,-26.5%
18,CC(=O)N1CCN(C(=O)c2cnc(OC(C)C)c(Cl)c2)CC1,-2.32%
19,CN(C)S(=O)(=O)c1ccc(CN2CCCC2c2ccsc2)o1 (centres undefined),-0.96%
20,Cc1cnn(CC(C)NCc2csc(-c3ncccn3)n2)c1 (centres undefined),-3.2%
21,CC(=O)NCc1ccc(C(=O)N2CCCC2c2c(C)nn(C)c2C)o1 (centres undefined),-55.4%
22,CC(C)N1CC[C@H](c2nc3ccc(C(F)(F)F)cc3[nH]2)C1,30.3%

row,SMILES,INHIBITION
1,CCc1noc(C2CCCCN2C(=O)c2ccccc2)n1 (centres undefined),-45%
2,Cc1nc2[nH]cnc(Nc3cnn(C)c3)c-2n1,-10.6%
3,NC(=O)C1CCCN1Cc1cccc(NC(=O)c2ccc(Cl)cc2F)c1 (centres undefined),44%
4,O=C(O)CCc1cc2n(n1)CCCN(C(=O)c1ccc3cc[nH]c3c1)C2,8.47%
5,CCc1nnsc1C(=O)N1CCCC(n2ccnc2C(C)C)C1 (centres undefined),53.9%
6,CC(CCc1ccccc1)NC(=O)CNCCCN1CCOCC1 (centres undefined),32.7%
7,O=C(O)c1nnn(-c2ccccc2F)c1-c1ccncc1,50.7%
8,COCC1CN(C(=O)c2ccoc2)Cc2cnn(CC3CCOCC3)c21 (centres undefined),51.4%
9,CC(C)(C)NC(=O)COc1ccc(Oc2ccccn2)cc1,23.7%
10,CS(=O)(=O)c1cc(NC(=O)COc2ccccc2F)cc(C(=O)O)c1,1.98%
11,CCSCC(C)NCc1cc(-c2ccco2)on1 (centres undefined),13.7%
12,CN(C)CCN1CCOCC2(CCN(Cc3ccc[nH]3)CC2)C1,-7.94%
13,Cc1ccc(S(=O)(=O)NCCCN2CCC(O)CC2)cc1Cl,51.4%
14,N#Cc1cccc(CN2CCCC2c2ccc[nH]2)c1 (centres undefined),50.7%
15,CCCc1ccc(N2CCN(Cc3nc4ccccc4n3C)CC2)cc1,25.8%
16,COc1ccccc1CC1CCCN(CC(=O)NC2CC2)C1 (centres undefined),-25.9%
17,NC(=O)COc1ccc(CNCc2ccc(F)cc2)cc1,9.52%
18,O=C1CN(C(=O)C2CCC3(CC2)CNC(=O)c2ccccc2O3)CCN1 (centres undefined),43.6%
19,Cc1cccc(-c2nc(CN3CCc4cncnc4C3)no2)c1,-12.2%
20,Cc1cnc2n(c1=O)C(CC(=O)NCc1ccc(F)cc1)CS2 (centres undefined),18.3%
21,N#Cc1cccc(OCC(=O)N(Cc2ccncc2)C2CC2)c1,59.1%
22,CN(C)c1ccc(NC(=O)NCC2CCOC2)cn1 (centres undefined),77.85%

row,SMILES,INHIBITION
1,Cc1cnn(CCCNCc2csc(COc3ccccc3)n2)c1,30.2%
2,Cc1cccnc1NC(=O)NCc1ccc(N2CCNC(=O)C2)cc1,21.7%
3,CC(C)c1nn(C)c(N(C)C)c1CNC(C)c1ccccc1F (centres undefined),15.5%
4,CN(Cc1cnn(C)c1)C(=O)CCS(=O)(=O)c1ccc2c(c1)OCCO2,38%
5,CNC(=O)c1c(C)cccc1NCc1noc(C2CC2)n1,74%
6,CN(Cc1nc(C(F)(F)F)cs1)C(=O)CCc1cccnc1,-7.53%
7,CC(CC(=O)Nc1ncn(CC(=O)NCc2ccccc2)n1)C1CC1 (centres undefined),38.8%
8,CC(C)NC(=O)C1c2c(ncn2C(C)C)CCN1Cc1ccccc1 (centres undefined),8.67%
9,Cc1cc(C)nc(N2CCC(C(=O)Nc3ncc[nH]3)CC2)n1,47.9%
10,CS(=O)(=O)Cc1cc(Cl)c2c(c1)OCCCO2,50.1%
11,COCc1ccccc1CNC(=O)CNc1cccc(Cl)c1OC,-28.2%
12,CC(=O)N1CCCC(c2ccc(CO)c(-c3c(C)noc3C)n2)C1 (centres undefined),18.4%
13,CC(C)=CCC1(C(=O)O)CCCN(c2ccnc(N)n2)C1 (centres undefined),15%
14,COCCc1noc(CN(C)c2nc(C)nc(C)c2C)n1,47.6%
15,CCC1(CO)CCCN(C(=O)c2ccc(N3CCN(C)CC3)cc2)C1 (centres undefined),53.5%
16,N#Cc1cccc(CN2CC[C@@H]3CO[C@@H](CN4CCCC4)[C@@H]3C2)c1,23.3%
17,COc1ccc(NC(=O)c2ccc[nH]2)c(N2CCN(C(C)=O)CC2)n1,6.8%
18,CC(C)(C)C(O)CN1CCN(C(=O)c2ccc3c(c2)COC3)CC1 (centres undefined),31.8%
19,Clc1cc(N2CCN(C3CCOCC3)CC2)nc2[nH]ccc12,5.91%
20,COc1c[nH]c(C(=O)N2CCN(c3ccc(Cl)cc3)CC2)cc1=O,13.9%
21,C[C@@H]1CN(C(=O)c2nc3sccn3c2-c2ncc[nH]2)C[C@H](C)O1,11.3%
22,CC(C)CN1CCCC1c1ccc(C(=O)Nc2ccc3[nH]nnc3c2)s1 (centres undefined),51.1%

row,SMILES,INHIBITION
1,CN(C)CCN1CCCC12CCN(C(=O)c1ccco1)CC2,-20.8%
2,CCc1nc2c(c(NC3CC3)n1)CCN(C(=O)Cc1nonc1C)CC2,19.5%
3,Cc1cncc(C2CCCN2CCO)n1 (centres undefined),0.696%
4,Cn1nc(CN2CCCCC2)c2c1CN(C(=O)c1cccc(Cl)c1)C2,-41.8%
5,COCCN1C(=O)CCC12CCC(NCc1ccc(OC)cc1)CC2 (centres undefined),15.3%
6,Cn1c2ncccc2c(=O)n1CC(=O)NCCC1=CCCCC1,66.8%
7,CN1CCCC(c2ccc(N3CCOCC3)cn2)C1 (centres undefined),-2.48%
8,CC(C)CN(C(=O)Nc1cccc(C(=O)N(C)C)c1)C1CC1,38.5%
9,CC(C)NC(=O)NC[C@H]1OC[C@@H](NCc2cccs2)[C@@H]1O,-13.4%
10,Cn1c(CN2CCCC(Cn3cncn3)C2)nc2ccccc21 (centres undefined),33.1%
11,CCCS(=O)(=O)N1CCC2(CC1)CN(C(=O)N(C)C)c1ccccc12,10.7%
12,CCOC(=O)N1CCN(c2nc(N)c3ccccc3n2)CC1,-90.8%
13,NC(=O)N1CCC(C(=O)NCc2nncn2-c2ccccc2)CC1,38.5%
14,Cc1ncnc2c1CCN(C(=O)c1ccncc1F)CC2,68.4%
15,CCNC(=O)NC1CCC(Oc2ccccc2C#N)CC1 (centres undefined),40.2%
16,O=C(Nc1c(N2CCCC2)cccc1N1CCCC1)c1ccccn1,55.4%
17,COCC(=O)N[C@H](C(=O)NC(C)c1cc(C)ccc1C)C(C)C (some centres undefined),57.4%
18,CN(Cc1ccoc1)C(=O)C1CCN(C(=O)C2CCCC2)CC1,61.1%
19,CN(Cc1ccccc1)C(=O)CCS(=O)(=O)c1ccc2c(c1)OCCO2,41.4%
20,O=C(c1ccccn1)N1C[C@H]2CC[C@@H](C1)N(C(=O)c1ccsc1)C2,20.6%
21,Cc1cccc(NC(=O)[C@@H]2CCCN2Cc2ccc(C#N)cc2F)n1,25.2%
22,CCN(CC)C(=O)C1CCC2(CCNCC2)CO1 (centres undefined),2.79%

row,SMILES,INHIBITION
1,CC(C)N1CCC(Cc2cncc(-c3cc(F)ccc3C(=O)O)n2)C1 (centres undefined),35.2%
2,CC(C)n1nc2c(cc1=O)CN(Cc1nc(-c3ccco3)no1)CC2,54.4%
3,O=C1CCSCC(C(=O)N2CCCCC2)N1 (centres undefined),-18.3%
4,Cc1ccc(OCC(=O)NS(=O)(=O)Cc2ccccc2)cc1,69.8%
5,c1cn(-c2cncc(C3CCNCC3)n2)cn1,-64.7%
6,O=C(NC[C@H]1OC[C@@H](NCc2cccs2)[C@@H]1O)N1CCOCC1,-0.371%
7,OCCn1nccc1C1CCN(CCOc2ccc(Cl)cc2)CC1,38.8%
8,CCOCC(O)CN1CCN(C(=O)c2cc(Cl)ccc2F)CC1 (centres undefined),-18%
9,CNC(=O)C1Cn2ccnc2C2(CCN(Cc3cccnc3)CC2)O1 (centres undefined),43.2%
10,CCN(CC)C(=O)NC(C)c1ccc(Oc2cccnc2)c(F)c1 (centres undefined),36.3%
11,CC(C)c1nnc(CN2CCCc3ccc(S(N)(=O)=O)cc32)o1,-7.93%
12,Cc1cc(C)c(CNC(=O)NCC(O)c2ccc(Cl)cc2)c(=O)[nH]1 (centres undefined),29.2%
13,Nc1nccc(C2CCN(CC3CC3)C2)n1 (centres undefined),20.2%
14,CC(NCc1ccsc1)c1ccc(OCc2nccn2C)cc1 (centres undefined),69.5%
15,CC(OCC1CC1)C(=O)N1CCCN(Cc2cscn2)CC1 (centres undefined),11.67%
16,CCc1ncc(C(=O)N2CC(N3CCCCC3)C2)cn1,13.9%
17,CC(C)c1noc(OCC(=O)N(C)C(C)C)n1,-13.6%
18,CC(C)c1nn(C)c(N(C)C)c1CNC1CCc2cc(F)ccc21 (centres undefined),-25.3%
19,COCC(=O)N1CC(c2ccnc(Nc3ccc(C)cn3)n2)C1,6.32%
20,O=C(c1ccc2ncsc2c1)N1CCC(C(=O)O)(n2cccn2)CC1,-0.529%
21,COc1cc2cc(C(=O)NCC(=O)O)n(C)c2c(OC)c1OC,57.3%

# Reference: ChEMBL document CHEMBL4513216, “Probing the Open Global Health Chemical Diversity Library for Multistage-Active Starting Points for Next-Generation Antimalarials” (ACS Infect Dis, 2020)
